In PubChem BioAssay (NCI):
The panel holds about 79,000 compounds, 15% with a hit somewhere; the sample as a whole holds those more often. Cut-off read from the data, not from the text of the source: active = growth inhibition above about 70%; inactive = the rest. Where a SMILES comes first, the peptide text is derived from it. [ ]: non-standard residue; d: D form. Ac5c = NC1(C(=O)O)CCCC1

Assays:
[1] = NCI Yeast Anticancer Drug Screen. Data for the rad50 strain (AID 155);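 note: 0% = growth of vehicle-only cultures of the same strain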; conditions: S. cerevisiae rad50 strain growth inhibition; at 50.0 µM; stronger effect = higher value
In short: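 Readout: growth inhibition relative to vehicle-treated cultures. Compound exposure was carried out in a genetically defined yeast strain deficient in DNA damage repair.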

[2] = NCI Yeast Anticancer Drug Screen. Data for the mec2-1 strain (AID 157); conditions: S. cerevisiae mec2-1 strain, at 50.0 µM, stronger effect = higher value
In short: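 Compounds were applied to mec2-1 yeast cells. Their growth was then compared with that of vehicle-treated cultures to give growth inhibition.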

[3] = NCI Yeast Anticancer Drug Screen. Data for the sgs1 mgt1 strain (AID 161);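 note: 0% = growth of cultures given vehicle only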; conditions: S. cerevisiae sgs1 mgt1 strain, at 50.0 µM, stronger effect = higher value
In short: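 Percent growth inhibition was derived by comparing compound-exposed mutant yeast with vehicle-exposed cultures. The strain carries alterations in DNA damage repair.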

[4] = NCI Yeast Anticancer Drug Screen. Data for the cln2 rad14 strain (AID 165);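 note: 0% = growth equal to vehicle treated cultures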; conditions: S. cerevisiae cln2 rad14 strain, at 50.0 µM, stronger effect = higher value
In short: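 Strain: cln2 rad14 yeast, altered in cell cycle control and DNA damage repair. Read-out: growth inhibition vs vehicle.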

[5] = NCI Yeast Anticancer Drug Screen. Data for the bub3 strain (AID 167); conditions: S. cerevisiae bub3 mutant strain, at 50.0 µM, stronger effect = higher value
In short: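 Readout: yeast growth inhibition, expressed relative to vehicle-only wells. The test organism is a mutant strain from a panel with lesions in DNA repair or checkpoint genes.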

[6] = NCI Yeast Anticancer Drug Screen. Data for the mlh1 rad18 strain (AID 175); conditions: S. cerevisiae mlh1 rad18 strain growth inhibition; at 50.0 µM; stronger effect = higher value
In short: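 A repair-deficient yeast strain is exposed to test compound, and growth is scored relative to vehicle-treated controls.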

Measured: growth inhibition

Cc1nnc(N)s/c1=N/O
inactive: [1] 7.5% | [2] 4.6% | [3] 2.45% | [4] -5.55% | [5] 3.15% | [6] -11.6%

CCOC(=O)C1=C(C)NC(=O)NC1c1ccc(N(C)C)cc1 (configuration not stated)
inactive: [1] 22.8% | [2] -4.05% | [3] 23.2% | [4] 21.6% | [5] 30.6% | [6] 29.1%

C=C(Cl)C(=C)CCC(Cl)C(C)C (configuration not stated)
inactive: [1] -6.15% | [2] -9.4% | [3] 1.6% | [4] 20.6% | [5] 0.25% | [6] 0.55%

Cc1ccc(C(=O)Cc2nc3c([nH]c2=O)c(C)nn3-c2ccccc2)c(C)c1
inactive: [1] 2.6% | [2] -27.5% | [3] 2.55% | [4] 12.7% | [5] -0.85% | [6] 4.7%

CC(/C=N/Nc1ccccc1)=N\N=c1/scc(-c2ccc(Cl)cc2)n1-c1ccc(Cl)cc1
inactive: [1] 22.4% | [2] 4.65% | [3] 13.9% | [4] -0.2% | [5] 11.1% | [6] 27.9%

CC(=O)CSCc1ccccn1
inactive: [1] 5.05% | [2] 15% | [3] -18.6% | [4] 10.2% | [5] 22.6% | [6] -1.9%

O=C1NC(=O)c2ccccc2/C1=C/c1ccc2c(c1)OCO2
inactive: [1] -16.6% | [2] -8.25% | [3] -13.3% | [4] -32.5% | [5] -2.6% | [6] -26.6%

Cc1ccccc1C(=O)NCc1ccccc1
inactive: [1] 13.6% | [2] -6.7% | [3] 0.6% | [4] -27.5% | [5] 11.3% | [6] 4.25%

COc1ccccc1-n1c(O)c(N=Nc2ccc(Cl)cc2)c(=O)n(-c2ccc(I)cc2)c1=S
inactive: [1] 45.4% | [2] 10% | [3] 36% | [4] -9% | [5] 1.25% | [6] 27.1%

CC1(C)C(=O)c2cc3ccc4ccccc4c3cc2C(C)(C)C1(C)C
inactive: [1] -1.25% | [2] -4.25% | [3] 1.2% | [4] 43.6% | [5] 2.75% | [6] -7%

Nc1ccc(COCCOCc2ccc(N)cc2)cc1
inactive: [1] -4.35% | [2] 1.7% | [3] -4.25% | [4] -5.6% | [5] 2.8% | [6] 17.4%

N#CCN1C(=O)c2ccccc2C1=O
inactive: [1] 6% | [2] -2.85% | [3] 1.45% | [4] 2.15% | [5] 3.15% | [6] -15.8%

CCOc1cc(N)nc(N)n1
inactive: [1] 13.1% | [2] -10.3% | [3] 7.15% | [4] 5.9% | [5] 5.65% | [6] -7.75%

CCCCCCCCCCCC(=O)C1=C(O)C(O)CCC1=O (configuration not stated)
inactive: [1] -1.35% | [2] -4.7% | [3] -6.55% | [4] -50% | [5] -7.4% | [6] -16.9%

Cc1ccc(OS(=O)Nc2cccc(N)c2)cc1 (configuration not stated)
inactive: [1] -5.35% | [2] -12.1% | [3] -13.9% | [4] -22.1% | [5] -8.4% | [6] -10.3%

CSc1ccc2c(cc1=O)[C@@H](NC(=O)c1ccc([N+](=O)[O-])cc1)CCc1cc(O)c(O)c(O)c1-2
inactive: [1] 37.3% | [2] 33.5% | [3] 39.2% | [4] 23.1% | [5] 43.8% | [6] 50%

O=c1[nH]c2cc([N+](=O)[O-])ccc2nc1/C(=N\Nc1ccccc1)C(O)c1ccc2c(c1)OCO2 (configuration not stated)
inactive: [1] 26.5% | [2] 5.4% | [3] 21.6% | [4] 29.4% | [5] 10.2% | [6] 41.1%

CNC(=S)NNC1=NCCCN1
inactive: [1] -48.5% | [2] -10.2% | [3] -25.9% | [4] 13.8% | [5] 9.75% | [6] -9.9%

COC(=O)C1(NC(=O)C(C)NC(=O)C(CCCCN)NC(=O)C(CC(C)C)NC(C)=O)CCCC1 (configuration not stated) (Ac-LKA[Ac5c]-OMe; configuration not given here)
inactive: [1] 3.1% | [2] 4.7% | [3] 13.8% | [4] -6.25% | [5] -7.8% | [6] 8.05%

O=[N+]([O-])c1ccc(-c2cc3ccccn3c2)cc1
inactive: [1] -5.1% | [2] -46.2% | [3] -9.7% | [4] -11.8% | [5] 11.8% | [6] -18.1%

CC(C)/C=N/N(CCOC(=O)Nc1cccc2ccccc12)C(=O)Nc1cccc2ccccc12
inactive: [1] -4.95% | [2] -15.1% | [3] 1.75% | [4] -19.8% | [5] -8.15% | [6] 14.8%

Cc1n[nH]c(=S)n1C
inactive: [1] -25.2% | [2] -6.05% | [3] -4.25% | [4] -23.2% | [5] 8.55% | [6] 12.8%

CC(C)(C)NC(=O)c1cccc(C(=O)NC(C)(C)C)n1
inactive: [1] 3.3% | [2] -8% | [3] -0.3% | [4] -7.9% | [5] -13.3% | [6] -16.4%

Nc1c2c(nn1-c1ccccc1)C(=O)N(CCc1ccccc1)C2
inactive: [1] 0.25% | [2] 14.2% | [3] -6.05% | [4] -0.65% | [5] -3.25% | [6] -1.4%

NNC(=O)N/N=C(\CBr)c1ccc(Cl)cc1
inactive: [1] -2.35% | [2] -0.45% | [3] 6.9% | [4] -47.6% | [5] 3.95% | [6] 4.35%

C1=CC(c2ccccc2)=C(c2ccccc2)C(c2ccccc2)C(c2ccccc2)=C1 (configuration not stated)
inactive: [1] 18.2% | [2] 1.95% | [3] 13.2% | [4] 26.9% | [5] -1.05% | [6] 11.8%

CC(=O)Nc1ccc(C(=O)NN2C(=O)C(Cl)/C2=C/c2ccco2)cc1 (configuration not stated)
inactive: [1] 1.1% | [2] -8.55% | [3] -28.8% | [4] -4.75% | [5] -22.8% | [6] -20.4%

CCOC(=O)C(=Cn1c(=S)[nH]c2cc(C)ccc21)C(=O)OCC
inactive: [1] -19.8% | [2] -39.1% | [3] -16.2% | [4] 13.6% | [5] 0.1% | [6] -11.8%

CC(=O)Nc1ccc2c(c1)C(=O)c1ccc(S(C)(=O)=O)cc1-2
inactive: [1] 14.8% | [2] -1.15% | [3] -0.95% | [4] 3.5% | [5] -0.85% | [6] -3.35%

CCc1cccc(CC)c1N1C(=O)C(=O)C(C(C)=O)C1=O (configuration not stated)
inactive: [1] -4.05% | [2] -4.45% | [3] 7.6% | [4] -24.5% | [5] -1.25% | [6] 8.45%

c1ccc(Sc2nc(Sc3ccccc3)nc(Sc3ccccc3)n2)cc1
inactive: [1] -23.9% | [2] -16.4% | [3] -15.2% | [4] 17.9% | [5] -20.1% | [6] -31.7%

CCOC(=O)C1(C)CCc2sc(N)c(C#N)c21 (configuration not stated)
inactive: [1] -29.2% | [2] -2.4% | [3] 3.75% | [4] -10.8% | [5] 2.8% | [6] -8.5%
